Laboratory results from PubChem BioAssay AID504321 (NMMLSC, 2011).
Unmarked numbers belong to inactive results. Calls of active or inactive are those of the source.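 Rule for the calls: active = GFP response vs DMSO above 150% with enough events counted; inconclusive = fewer than 70 events counted for a yeast strain; inactive = the rest.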

Test: MEP2-GFP expression modulation in yeast, confirmation, flow cytometry, third cherry pick, S. cerevisiae (AID 504321);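 note: median per-cell GFP fluorescence by flow cytometry across all yeast cells; ratio of sample to DMSO median GFP so 100% equals the DMSO level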
Conditions: S. cerevisiae MEP2-GFP strain, 3 h, at 10 µM, stronger effect = higher value
For `COc1ccccc1-c1cc(C(F)(F)F)nc(S(=O)(=O)CCCC(=O)NC(C)C)n1`, the GFP response vs DMSO was 110%.
Molecule `O=C(O)CCS(=O)(=O)c1nc(-c2cccs2)cc(C(F)(F)F)n1` has a GFP response vs DMSO of 116%.
`O=c1cc(C(F)(F)F)[nH]c2c(OC(F)(F)F)cccc12` showed a GFP response vs DMSO of 114%.
Molecule `O=C(Nc1ccccc1Cl)ON=C1c2ccccc2-c2ccccc21` has a GFP response vs DMSO of 108%.
With `CC(=O)Nn1cnc2c(c1=O)C1(CCCCC1)Cc1ccccc1-2` the GFP response vs DMSO was 114%.
For `CCC(=O)Nn1cnc2c(c1=O)C1(CCCCC1)Cc1ccccc1-2`, the GFP response vs DMSO was 110%.
In the case of `O=C(Nc1nc(-c2ccccn2)cs1)c1ccccc1-n1cnnn1`, the GFP response vs DMSO was 94.7%.
`Cc1cccc(C)c1Nc1ncnc(N)c1[N+](=O)[O-]` showed a GFP response vs DMSO of 103%.
Molecule `CCCOCc1ccc(O)c2ncccc12` has a GFP response vs DMSO of 110%.
`C[n+]1cccc2c(Br)ccc([O-])c21` showed a GFP response vs DMSO of 114%.
Work on `Cn1cccc1C(=O)Nc1nc(-c2ccccn2)cs1` yielded a GFP response vs DMSO of 101%.
`C=CCNc1ncnc2ccc(Br)cc12` showed a GFP response vs DMSO of 110%.
`Cn1c(NCCO)nc2c(c1=O)C1(CCCCC1)Cc1ccccc1-2` showed a GFP response vs DMSO of 108%.
`OCCN1CCN(c2ncnc3ccc(Br)cc23)CC1` showed a GFP response vs DMSO of 112%.
Work on `Nc1[nH]c(=O)nc(Nc2ccccc2)c1N=O` yielded a GFP response vs DMSO of 108%.
With `COc1cccc2c(O)cc(=O)n(C)c12` the GFP response vs DMSO was 108%.
Molecule `Nc1nc(NCCOCCO)nc(Nc2cccc(F)c2)c1[N+](=O)[O-]` has a GFP response vs DMSO of 108%.
Work on `FC(F)Oc1cccc2cccnc12` yielded a GFP response vs DMSO of 110%.
For `Nc1ncnc(Nc2cc(Cl)cc(Cl)c2)c1[N+](=O)[O-]`, the GFP response vs DMSO was 108%.
In the case of `Oc1c(Cl)cc(Cl)c2cccnc12`, the GFP response vs DMSO was 181% (active).
Molecule `COc1cccc(OCc2cc(C(=O)N3CCN(C)C(c4ccccc4)C3)no2)c1` (centres undefined) has a GFP response vs DMSO of 108%.
For `O=C(Nc1cccc(Cl)c1)ON=C1c2ccccc2-c2ccccc21`, the GFP response vs DMSO was 110%.
Work on `Cn1c(NCCCO)nc2c(c1=O)C1(CCCCC1)Cc1ccccc1-2` yielded a GFP response vs DMSO of 112%.
Work on `O=C(N/N=C/c1ccccc1F)c1cccc2ccccc12` yielded a GFP response vs DMSO of 108%.
Molecule `Cc1ccc2c(C)ccc(O)c2n1` has a GFP response vs DMSO of 114%.
Molecule `CC(=O)Nn1cnc2c(c1=O)C1(CCCC1)Cc1ccccc1-2` has a GFP response vs DMSO of 105%.
`C/C(=N\NC(=O)c1ccccc1)c1ccccc1F` gave a GFP response vs DMSO of 116%.
With `CC(=O)Nc1ccc(-c2nc3cc(Cl)ccc3o2)cc1` the GFP response vs DMSO was 108%.
For `C/C(=N\NC(=O)c1cccc2ccccc12)c1cccnc1`, the GFP response vs DMSO was 108%.
`O=C(Nc1ccccc1)ON=C1c2ccccc2-c2ccccc21` gave a GFP response vs DMSO of 99%.
`O=C(N/N=C/c1ccccc1)c1cccc2ccccc12` gave a GFP response vs DMSO of 103%.
In the case of `Cc1cccc(Nc2cc(=O)[nH]c(=O)[nH]2)c1`, the GFP response vs DMSO was 108%.
With `CCN(CC)C(=O)Oc1ccnc2cc(Cl)ccc12` the GFP response vs DMSO was 110%.
In the case of `COc1ccc(NC(=O)O/N=C2/CCCc3ccc(OC)cc32)cc1`, the GFP response vs DMSO was 112%.
Work on `COc1ccc(OC)c(N/C(C)=C/C(=O)c2ccccc2)c1` yielded a GFP response vs DMSO of 114%.
With `CCCC(=O)Nn1cnc2c(c1=O)C1(CCCC1)Cc1ccccc1-2` the GFP response vs DMSO was 105%.
With `CC(C)Nc1ncnc2ccc(Br)cc12` the GFP response vs DMSO was 112%.
Work on `Cc1cn2c(N)c(C=C3C=C(Cl)C(=O)C(Cl)=C3)c(=O)nc2s1` yielded a GFP response vs DMSO of 112%.
Molecule `COCCCNc1nc(N)c([N+](=O)[O-])c(Nc2ccccc2OC)n1` has a GFP response vs DMSO of 110%.
